Only some compounds are listed: those with a hit (about 1.2% of all), similar ones and a draw of the others.
miR122 inh = blocks miR-122 activity in Huh7 sensor cells; Huh7 miR-122 Renilla luciferase sensor, 48 h; neutral wells = 0, positive control = 100; activation (reporter increase), % at 12.5 µM; hit rate 0.3% among 340,000;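 active = mean replicate activation score at least 90 and every replicate individually at or above 90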;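 note: higher luciferase means less miR-122 activity so hits act as miR-122 inhibitors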
PglD inh = inhibitors of Campylobacter jejuni PglD acetyltransferase | hit rate 0.098% among 360,000 | inhibition, % at 12.5 µM | purified PglD enzyme, DTNB colorimetric CoA detection | AID 602405; in the data active = inhibition above about 16%, passing the limit was not always enough
Statin myotox sup = protects C2C12 myotubes from simvastatin toxicity. ATP luminescence, 48 h; scaled: DMSO 0, geranylgeraniol control 100. rescue of ATP level, % at 7.49 µM. hit rate 0.78% among 330,000. AID 602340;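 active = mean ATP rescue above about 67%, or every replicate alone reaching that limit, limit read from the data, passing the limit was not always enough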;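 note: myotubes were challenged with 10 µM simvastatin during compound exposure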
NSD2 HMT inh = blocks human histone methyltransferase NSD2; O96028; NSD2 peptide methylation, AlphaScreen, 120 min; inhibition, % at 12.5 µM; hit rate 0.54% among 310,000; AID 743445; in the data active = inhibition above about 50%
Target sequence (O96028 whole entry, looked up): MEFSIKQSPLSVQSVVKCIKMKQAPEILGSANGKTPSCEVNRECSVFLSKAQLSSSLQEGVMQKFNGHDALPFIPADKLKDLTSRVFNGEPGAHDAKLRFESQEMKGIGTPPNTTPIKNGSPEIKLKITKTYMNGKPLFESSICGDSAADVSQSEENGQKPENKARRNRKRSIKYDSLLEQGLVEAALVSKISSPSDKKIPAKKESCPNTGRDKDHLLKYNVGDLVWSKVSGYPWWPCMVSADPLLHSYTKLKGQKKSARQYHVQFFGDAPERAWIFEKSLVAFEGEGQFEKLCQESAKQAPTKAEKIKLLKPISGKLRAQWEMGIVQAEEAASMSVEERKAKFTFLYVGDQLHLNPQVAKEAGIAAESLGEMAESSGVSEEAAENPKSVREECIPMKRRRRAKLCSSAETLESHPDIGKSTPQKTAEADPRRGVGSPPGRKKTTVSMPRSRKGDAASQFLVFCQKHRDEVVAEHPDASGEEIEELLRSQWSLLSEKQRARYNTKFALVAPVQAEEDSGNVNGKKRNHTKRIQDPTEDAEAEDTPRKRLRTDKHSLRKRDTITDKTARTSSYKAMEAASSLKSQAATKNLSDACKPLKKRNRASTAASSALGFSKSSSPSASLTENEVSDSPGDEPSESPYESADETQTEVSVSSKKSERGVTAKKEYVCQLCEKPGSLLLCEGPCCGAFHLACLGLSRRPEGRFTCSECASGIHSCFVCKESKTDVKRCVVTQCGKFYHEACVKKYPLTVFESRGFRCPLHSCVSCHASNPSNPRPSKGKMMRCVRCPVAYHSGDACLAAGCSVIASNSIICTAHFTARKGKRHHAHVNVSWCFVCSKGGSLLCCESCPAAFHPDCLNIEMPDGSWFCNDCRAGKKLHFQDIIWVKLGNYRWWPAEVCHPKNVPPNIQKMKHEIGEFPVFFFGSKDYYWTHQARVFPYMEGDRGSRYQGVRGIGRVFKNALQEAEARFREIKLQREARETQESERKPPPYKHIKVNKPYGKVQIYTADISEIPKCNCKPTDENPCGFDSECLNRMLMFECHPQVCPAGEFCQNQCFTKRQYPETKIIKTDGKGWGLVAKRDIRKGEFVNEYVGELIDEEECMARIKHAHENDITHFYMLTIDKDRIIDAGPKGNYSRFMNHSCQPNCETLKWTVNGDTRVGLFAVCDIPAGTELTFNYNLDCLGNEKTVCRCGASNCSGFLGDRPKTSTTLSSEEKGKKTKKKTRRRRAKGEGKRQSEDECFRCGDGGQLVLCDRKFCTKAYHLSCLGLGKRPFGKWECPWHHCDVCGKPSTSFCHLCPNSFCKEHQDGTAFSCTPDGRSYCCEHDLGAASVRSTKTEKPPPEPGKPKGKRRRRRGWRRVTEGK
Hits are given with their value; n = inactive; x = no result given; [ ] = remark or other dose.

SMILES	miR122 inh	PglD inh	Statin myotox sup	NSD2 HMT inh
CCCN(C)C[C@H]1OCCCC[C@@H](C)Oc2ccc(NS(=O)(=O)c3cn(C)cn3)cc2C(=O)N([C@H](C)CO)C[C@H]1C	n	x	n	x
C[C@@H]1CN([C@@H](C)CO)C(=O)c2cccc(N(C)C)c2O[C@@H]1CN(C)Cc1ccc(C(=O)Nc2ccccc2N)cc1	109[16.7 µM]	n	n	x
O=C(CCc1nnc(-c2ccsc2)o1)NCc1ccccc1OC(F)(F)F	n	n	n	n
CCOc1ccc(Br)cc1S(=O)(=O)Nc1ccc(Cl)c(S(=O)(=O)N(CC)c2ccccc2)c1	281.0	n	x	n
O=C(Nc1ccc(S(=O)(=O)NCc2ccccc2)cc1)c1ccc(Br)o1	n	n	n	n
Cc1ccc(Cl)c2c1NC(=O)C2(O)CC(=O)c1ccc(Br)cc1 (configuration not stated)	n	n	n	n
Cc1nnc(N/N=C/c2c(Cl)cccc2Cl)n1N	x	x	n	n
C[C@H]1CN([C@@H](C)CO)C(=O)c2cccc(NS(=O)(=O)c3ccc(Cl)cc3)c2O[C@H]1CN(C)Cc1ccc(C(F)(F)F)cc1	n	n	n	x
CC(C)COc1nc2ccccc2c(=O)n1OCC(=O)O	n	n	116	n
CC1(C)C(=O)Nc2ccccc2N1C(=O)COC(=O)C12CC3CC(CC(O)(C3)C1)C2	x	n	89	n
COc1ccc(NS(=O)(=O)c2cc(NC(=O)Cc3ccccc3F)ccc2N2CCOCC2)cc1	x	x	x	n
CC1CCCC(NS(=O)(=O)c2cc(Br)cnc2N)C1C (configuration not stated)	x	n	n	n
Cc1noc(C)c1NC(=O)Nc1ccc2c(c1)CC(=O)N([C@H](C)CO)C[C@@H](C)[C@H](CN(C)Cc1ccc(Cl)c(Cl)c1)O2	n	n	n	x
CCOC(=O)c1cc2ccc(OC)c(OC)c2c(=O)s1	n	x	116.4	n
Cc1csc2nc(CNC(=O)c3cccc(C(F)(F)F)c3)cn12	n	x	109	n
Cc1cccc(NS(=O)(=O)c2cc3c4c(c2)CCC(=O)N4CCC3)c1	181.3	x	n	n
Cc1ccccc1Nc1cc2ccccc2c(=O)[nH]1	n	x	x	x
Cc1cc(NC(=O)CSc2ccc3nnc(CCNS(=O)(=O)c4ccccc4)n3n2)no1	n	n	86	n
Cc1ccc(C(C(=O)NC2CCCC2)N(Cc2cccs2)C(=O)CNC(=O)c2cccs2)o1 (configuration not stated)	n	n	136	n
COc1ccc(CC(=O)NC(CC(=O)O)c2cccc([N+](=O)[O-])c2)cc1 (configuration not stated)	n	n	121.9	n
Nc1c(C(=O)NCc2ccco2)nnn1CC(=O)Nc1ccccc1	n	n	97	n
O=C(Nc1ccc2c(c1)OCCO2)c1cccc2nc3ccccc3nc12	n	n	74	n
CCCCC(=O)NNC(=S)NC(=O)CCC	n	n	112	n
CC#CC#Cc1cccc(=O)o1	n	n	97	n
COCCNC(=O)C[C@H]1C[C@@H]2c3cc(NC(=O)C4CCC4)ccc3O[C@@H]2[C@@H](CO)O1	n	n	n	x
SMILES	miR122 inh	PglD inh	Statin myotox sup	NSD2 HMT inh
Oc1c(Br)cc(Br)cc1CNc1cccc2cccnc12	n	n	n	n
O=c1cc(O)n(-c2ccccc2)c(=S)[nH]1	n	n	n	n
O=C1C(Nc2ccccc2)=C/C(=N/S(=O)(=O)c2cccs2)c2ccccc21	n	n	n	x
C[C@@H]1CN([C@@H](C)CO)C(=O)Cc2cc(NC(=O)Cc3ccccc3)ccc2O[C@H]1CN(C)Cc1ccc(C(F)(F)F)cc1	n	n	n	x
CC(C)CC(=O)Nc1ncc([N+](=O)[O-])s1	n	n	n	n
O=C1c2ccccc2C(=O)c2c1cccc2N(CCO)CCO	n	n	n	n
Cc1ccc(C(C)C)cc1S(=O)(=O)NCc1ccccn1	283	n	n	n
COc1cccc(S(=O)(=O)N(C)C[C@H]2Oc3ncc(-c4cccc(C(=O)N(C)C)c4)cc3C(=O)N([C@H](C)CO)C[C@@H]2C)c1	n	n	n	x
CCCNC(=O)Cc1c(O)c2ccccc2[nH]c1=O	n	x	108	n
C[C@H](CO)N1C[C@H](C)[C@@H](CN(C)S(C)(=O)=O)Oc2ccc(NC(=O)Cc3ccccc3)cc2C1=O	n	n	n	x
COc1cc(NCCCC(C)N)c2ncccc2c1 (configuration not stated)	n	x	n	141
Cc1ccc(-c2nnc(Nc3ccccc3)c3ccccc23)cc1S(=O)(=O)NCC1CCCO1 (configuration not stated)	127	n	n	n
